PubChem BioAssay AID623979 (Broad Institute, 2012)
Results with a measured potency or affinity are listed apart. Inconclusive results are not listed. Unmarked numbers belong to inactive results.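 How the source made its calls: active means fitted half-maximal inhibition concentration at or below twice the top tested dose in every test run; inconclusive means runs disagree, or a weak flat response or poor fit; inactive means the rest, including flat or wrong-direction curves.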

biological target: Cyclin-dependent kinase 5 activator 1 (Homo sapiens) + Cyclin-dependent kinase 5 (Homo sapiens) (UniProt Q15078+Q00535); assay: inhibitors of human CDK5 activity – biochemical, microfluidic mobility shift, dry powder, set 2, selectivity assay for GSK3beta inhibitor project, dose response (AID 623979); conditions: recombinant CDK5-p25, Caliper peptide conversion, 55 min; series mostly up to 35 µM; activity change, negative = inhibition: at the top concentration
Sequence (Q00535 whole entry, looked up): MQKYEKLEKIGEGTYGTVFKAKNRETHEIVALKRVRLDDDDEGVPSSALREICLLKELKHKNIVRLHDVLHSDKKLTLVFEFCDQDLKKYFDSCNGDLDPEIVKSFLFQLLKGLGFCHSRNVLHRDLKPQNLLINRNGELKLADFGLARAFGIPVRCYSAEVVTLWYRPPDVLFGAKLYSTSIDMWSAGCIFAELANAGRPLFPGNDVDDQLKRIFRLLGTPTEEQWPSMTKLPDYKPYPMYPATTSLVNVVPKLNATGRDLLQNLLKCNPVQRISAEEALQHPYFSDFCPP
Sequence (Q15078 whole entry, looked up): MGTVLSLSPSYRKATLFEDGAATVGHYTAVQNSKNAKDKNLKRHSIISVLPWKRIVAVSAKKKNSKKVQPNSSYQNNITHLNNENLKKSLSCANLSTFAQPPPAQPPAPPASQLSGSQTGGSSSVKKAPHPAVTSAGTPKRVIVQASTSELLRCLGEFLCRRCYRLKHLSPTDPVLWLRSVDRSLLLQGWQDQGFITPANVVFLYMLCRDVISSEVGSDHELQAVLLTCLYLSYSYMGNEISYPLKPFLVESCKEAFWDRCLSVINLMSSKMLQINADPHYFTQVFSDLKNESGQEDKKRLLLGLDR

Row | Structure (SMILES) | activity change, negative = inhibition
1 | Cc1ccc(S(=O)(=O)N2CCN(CC(=O)N/N=C/c3ccccn3)CC2)cc1 | -4.16%
2 | Clc1ccc(CSc2nnc(-c3ccncc3)o2)c(Cl)c1 | -0.53%
3 | Nc1nc(NCC2CCCO2)nc(Nc2ccc(F)cc2)c1[N+](=O)[O-] (stereo not given) | -9.06%
4 | COC(=O)c1ccc(CSc2ccc3nnc(-c4ccc(F)cc4)n3n2)o1 | -2.23%
5 | Nc1nc(NCC2CCCO2)nc(Nc2ccc(Cl)cc2)c1[N+](=O)[O-] (stereo not given) | -6.71%
6 | Nc1nonc1-n1nnc(C(=O)N/N=C/c2c(F)cccc2Cl)c1-c1ccc2c(c1)OCO2 | -2.78%
7 | COc1cc(C(=O)N2CCN(c3ccccn3)CC2)cc(OC)c1OC | -2.66%
8 | CCOc1ccccc1/C=N/NC(=O)c1nnn(-c2nonc2N)c1CN1CCCCCC1 | -4.37%
9 | Cc1cccc(OCC(=O)Nc2ccc3c(c2)C(=O)NC3=O)c1 | -5.65%
10 | Nc1nonc1-n1nnc(C(=O)N/N=C/c2cccc(Cl)c2)c1CN1CCCCCC1 | -2.45%
